Experimental data as given in the OligoGym collection.

target: KLF9; assay: pooled miR-30 sensor sort-seq; sequence = guide strand; conditions: shRNA
Further: reference of the scale not given here.

Sequence | sensor-assay potency score (higher = more potent)
TTTATATCCATCTAAGTGCTTG | -0.361
TTTAGATGACAGATCATGCTGG | 0.459
TTCAGGTCCAACAAGCTCTTGG | -0.253
TTAAACAGTTGTAAAGATCAGT | -0.0225
TTCTTTCTTTTTAAACACCTGC | -0.453
TAGTAGTCCTATTTGAACCATA | -0.845
TCTACATAACTCTTGCACCTGA | -0.302
TTACAAGTTAGCAAGTTGCTAG | -0.0943
TTCGATCGCTTGATCATGCTGG | 0.623
TTCTGTAATTGTAACTACCAAA | -0.904
TTAATCTCAAAAGTTAACGTGA | 0.201
TAAACAAAAATTACTATCCTGC | 0.0439
TTAAACACCTGCAATAGTCTTT | 0.257
TACAGTGTTACAGATCATCTGA | 0.728
TTGCAAAACACTACCCTCCTTC | -0.0123
TTAGTGTTCAATGAACTCTAGT | -0.32
TTCTGTACTTAGTGTAACCTTT | -0.287
TTGATCTTAGGCTACAATGTGC | -0.659
TTCACCTGTATGCACTCTGTAA | -0.85
TATCTTGATATAGTAAATCTAA | -0.625
TTGTCTTTCACTGACTTTGCTT | -0.214
TAACTTATTCATCCTCTGCATT | -0.919
TTTCTCGTGAGAAAACACTTTC | -0.637
